# Laboratory results reported in PubChem BioAssay AID624287 (National Center for Advancing Translational Sciences (NCATS), 2012).
# The campaign covered roughly 340,000 compounds. About 420 (0.12%) were called active. Roughly 10% stayed inconclusive and do not appear here. The list comes from a sample in which actives are over-represented; it also holds similar structures and randomly drawn compounds. A number with no mark means an inactive call. The call rests on the fitted dose curve; in most records, active means well fitted activation curve with a large enough effect; inconclusive means small, poorly fitted or top-dose-only effect, or another doubt; inactive means no such curve, though single readings can be large or run the other way; cell line not stated here.
# Test: qHTS for Agonist of gsp, the Etiologic Mutation Responsible for Fibrous Dysplasia/McCune-Albright Syndrome: qHTS; further: nearly all actives have a fitted effect of over 60% in size;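 on activation (cAMP increase): phosphodiesterase inhibitor Ro 20-1724 added with compounds to block cAMP breakdown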
# Settings: gsp mutant cells, cAMP HTRF, 30 min; series mostly up to 76.9 µM; activation (cAMP increase): at the top concentration
# Text: McCune-Albright syndrome (MAS) is a rare disease caused by somatic mutations in Gsgsp), a widely expressed protein central in signal transduction from G-coupled protein receptors (GPCRs). The disease symptoms are diverse, owing to the fact that the patients are mosaics with varying degrees of tissue involvement. Greater than 90% of the mutations in Gs in MAS occur at the R201 position and are equally divided between R201H and R201C. The R201 residue is central in the intrinsic GTPase activity of Gs and the H and C mutations lead to loss of, or impairment of, the GTPase activity. The intrinsic GTPase activity is necessary to terminate the interaction between Gs and adenylate cyclase, and to terminate the cAMP-mediated signaling of the given GPCR pathway. Thus, these activating mutations lead to ligand-independent activation of GPCR pathways. The tissue phenotype is determined by the role of Gs in the function of a given cell, and excess Gs/cAMP signaling in that cell. For example, pituitary somatotrophs overproduce growth hormone in a growth hormone releasing hormone-independent fashion, and gigantism/acromegaly ensues. Skeletal stem cells in the bone marrow behave as if they are under constant parathyroid hormone stimulation and fail to differentiate into osteoblasts and osteocytes, and proliferate as immature osteogenic cells and lead to the marrow fibrosis of fibrous dysplasia of bone. The goal of this project is to identify molecules with stimulatory activity at gsp mutations that will not only allow for in-depth study of the underlying molecular and cellular pathophysiology, but also serve as compounds from which drugs to treat FD/MAS can be developed NIH Chemical Genomics Center [NCGC] NIH Molecular Libraries Probe Centers Network [MLPCN] MLPCN Grant: IRP-FT-DE-2011-01 Assay Submitter (PI): Michael Collins, NIDCR
# 1.#Seed 2000 cells/well in 6 ul DMEM 10% FBS, 1% Pen/Strep, 0.5 mg/ml G418 2.#Incubate 16-24 hr at 37C, 5% CO2, 95% humidity 3.#Aspirate leaving 1 ul residual volume 4.#Dispense 5 ul/well DPBS + 1 mM CaCl2, 0.5 mM MgCl2, 0.05% BSA, 0.005% Tween 20 5.#Aspirate leaving 2 ul residual volume 6.#Dispense 23 nl/well compounds in DMSO 7.#Dispense 1 ul/well 300 uM Ro-20174 in DMEM 10% FBS 8.#Incubate 30 min at 37C, 5% CO2, 95% humidity 9.#Dispense 1.5 ul/well HTRF reagent: cAMP-d2 in lysis buffer 10.#Dispense 1.5 ul/well HTRF reagent: anti-cAMP antibody-K in lysis buffer 11.#Incubate 30 min at room temperature 12.#Detect HTRF signal using EnVision plate reader
# Potency means the concentration at half of the fitted maximal effect.
SMILES,activation (cAMP increase),Potency
CCc1ccccc1NC(=O)CN1CCN(C(=O)c2cc(C3CC3)nn2-c2ccccc2)CC1,-23.3%,
O[C@H]1C[C@H](c2ccc(Cl)cc2)N(Cc2cccs2)C[C@@H]1n1cc(C2CC2)nn1,-12.1%,
O=C(CCc1ccc(O)cc1)NN=Cc1cc(Br)ccc1O,-4.34%,
Cc1csc(SCC(=O)Nc2ccc(C)c(S(=O)(=O)N(C)C)c2)n1,-20.6%,
Cc1onc(-c2ccccc2)c1-c1nnc(COC(=O)c2ccc(N(C)C)cc2)o1,-1.6%,
COc1ccc(S(=O)(=O)N2CCC(C(=O)NCCC(=O)Nc3ccccc3OC)CC2)cc1,-127%,
CC1CCCC(NC(=O)COC(=O)c2ccccc2C(=O)N(C)C2CCCCC2)C1C (stereo unspecified),-11.9%,
Cc1ccc(CCNC(=O)CN2C(=O)CSc3ccc(S(=O)(=O)N4CCOCC4)cc32)cc1,-42.1%,
CC1=C(C(=O)Nc2cccc(C(=O)NCC(C)c3ccccc3)c2)SCCO1 (stereo unspecified),10.4%,
CCc1cccc(CC)c1N1C(=O)CC(Sc2ccccc2N)C1=O (stereo unspecified),-34.3%,
CCCCCCn1c(=O)n2n(c1=O)C[C@]1(OC(=O)NCc3ccc(OC)c(OC)c3)CN(S(=O)(=O)c3ccc(C)cc3)C[C@]1(O)C2,-93.1%,
Cc1ccc([C@H]2N[C@]3(CCCN(Cc4ccccc4)C3=O)[C@H]3C(=O)N(Cc4ccccc4)C(=O)[C@@H]23)cc1,-54.9%,
C/[N+]([O-])=C\c1ccc([N+](=O)[O-])o1,,28.2 µM (active)
O=C(O)C1=C(C(=O)O)C2CCC1C2,13.7%,
CCc1noc(C)c1C(=O)OCC(=O)c1ccc(NC(=O)CC(C)C)cc1,-39.5%,
CC(Sc1cccc[n+]1[O-])C(=O)Nc1cccc(S(=O)(=O)N2CCOCC2)c1 (stereo unspecified),27.2% [at 15.4 µM],
COc1ccc(OC)c(NC(=O)C2CCCN2S(=O)(=O)c2ccc3c(c2)CC(C)N3C(C)=O)c1 (stereo unspecified),-22.5%,
CCN(Cc1ccncc1)C(=S)Nc1ccccc1C,3.88%,
COc1ccc(OC)c(C(=O)NC2CCCc3c2cnn3-c2cc(C)cc(C)c2)c1 (stereo unspecified),-55.3%,
O=C(COC(=O)Cc1ccc(Cl)cc1Cl)NCc1ccco1,-9.6%,
CCOc1ncccc1C(=O)Nc1ccc(S(=O)(=O)Nc2nc(C)cc(C)n2)cc1,,10 µM (active)
CCc1cc(C(=O)N(CC)CC(=O)Nc2c(F)cccc2F)sc1C,-14.1%,
COc1ccc(CN2C[C@H]3CON(C)[C@H]3C[C@H]2c2ccc(-c3cccc(F)c3)cc2)cc1,-69.9%,
COc1cccc(/C=C2\SC(=S)N(CCCC(=O)N3CCOCC3)C2=O)c1,-22.2%,
COC(=O)C(Cc1c[nH]c2ccccc12)NC(=O)CCNC(=O)c1ccco1 (stereo unspecified),1.54%,
Cc1nnc(SC(C)C(=O)c2c[nH]c3ccccc23)n1C1CC1 (stereo unspecified),2.61%,
